The text below walks through data of ChEMBL document CHEMBL4513216, “Probing the Open Global Health Chemical Diversity Library for Multistage-Active Starting Points for Next-Generation Antimalarials” (ACS Infect Dis, 2020).

The campaign covered roughly 69,000 compounds. About 8,600 (12%) showed an effect of 50% or more. For the sample, strong results were picked, then their nearest neighbours and some compounds at random.

This experiment deals with Plasmodium berghei. In words: Screen against P. berghei liver stage (PbLuc), transformed with Luciferase, at 10uM. The experiment is classed as functional, HepG2. The conditions noted are these: tested at 10 uM.
With `Cc1nocc1C(=O)N1CCc2c(CN(C)C)nn(C)c2C1`, the INHIBITION is -1.12%.
`Cc1cccc(C(=O)N2CCC3(CC2)CC(c2cnn(C)c2)CO3)c1` (centres undefined): the INHIBITION was determined as 69.5%.
Under `Cc1ccccc1C(=O)N1CCCn2nnc(Cn3cccn3)c2C1` stands -16.9%; under `COCCNC(=O)[C@H]1CN(Cc2sccc2C)C[C@H]2OCC[C@@H]12`, -4.88%.
`O=c1c2cccc(F)c2ncn1CCN1CCNCC1`: the INHIBITION is reported as -74%.
Consider `Clc1cccc(C2CCN(c3ncnc4c3CCNC4)C2)c1` (centres undefined), for which the INHIBITION stood at 83%.
The value for `CC(C)C(=O)N1CCCC(c2ncncc2-c2ccncc2)C1` (centres undefined) was 48.3%; that for `Cc1ccc(N(CCC#N)C(=O)CCc2cccnc2)cc1C` was 11.9%.
On to `COCCn1ccnc1C1CCCN(c2ncnc3c(C)csc23)C1` (centres undefined), for which the INHIBITION was determined as -0.529%.
The value for `CCOc1ccnc(N2CCN(C(=O)c3ccoc3)CC2)n1` was 23.7%; that for `CNC(=O)c1cn[nH]c1C1CCN(Cc2cccc(C)c2OC)C1` (centres undefined) was 6.32%; that for `O=C(NC1CC1)C1CCc2nnc(-c3cccnc3)n21` (centres undefined) was 47.4%.
Under `Cc1csc2c(C3CCCN(C(=O)Cn4cncn4)C3)nc(C)n12` (centres undefined) stands 7.19%; under `COCCN1CCC2(CC1)CN(C(=O)N(C)C)c1ccc(C)cc12`, 26.2%; under `CN(CCc1ccccn1)C(=O)CCC1CCCN(c2cnccn2)C1` (centres undefined), 27.6%.
Under `O=C(NC1CC1)c1cn(C2CCN(c3cc(C4CC4)ncn3)CC2)nn1` stands 39.3%; under `COc1cc(N2C[C@@H]3COC[C@@H](Cc4nc(C)no4)[C@@H]3C2)ncn1`, 65.7%.
For `O=C(c1ccoc1)N1CCC(O)(C(F)(F)F)CC1`, the INHIBITION was 30%.
On to `Cc1noc(C)c1CN1C[C@@H]2COC[C@@H](C(=O)N3CCCO3)[C@@H]2C1`, for which the INHIBITION is 57.9%.
Consider `Cc1ccc(-c2ncc(C(=O)NCCS(N)(=O)=O)s2)c(C)c1`, for which the INHIBITION was determined as -37.3%.
Consider `COc1cc(N2CCN(CC3CC3)c3nc(C)ccc3C2)ncn1`, for which the INHIBITION amounted to 69.3%.
Under `COc1ccc(CNC[C@H]2COCc3nc4cccnc4n32)cc1` stands 6.55%; under `CC(c1nc(C2CC2)no1)N1CCN(CCCN2CCCC2=O)CC1` (centres undefined), -2.53%.
The value for `CCc1nnc(CN2CCCC2Cn2cc(C)cn2)o1` (centres undefined) was -29.1%.
The value for `COCCN(Cc1cccs1)C(=O)c1ccc(=O)n(C)c1` was -7.66%; that for `Cc1cc(C(=O)N2CCCC(c3nccn3C)C2)cc(S(N)(=O)=O)c1C` (centres undefined) was -2.98%; that for `CC(C)CC(NC(=O)c1ccco1)c1nc2cccnc2n1C` (centres undefined) was 48%.
`O=C(c1ccco1)N1CC2(CCNCC2)c2cc(Cl)ccc21`: the INHIBITION stood at 51.9%.
The value for `CC(=O)NCC(=O)N1CCC2(CC1)NC(=O)CC2c1cnn(C)c1` (centres undefined) was 43.1%.
Under `CC(c1nc(C(C)(C)C)no1)N1CCN(Cc2ccc(C#N)cc2)CC1` (centres undefined) stands -4.94%; under `COCc1c(Cl)cccc1NC(=O)CNC(=O)C(C)(C)C`, -17.8%; under `Cn1cc(C2CCCN2C(=O)Cn2ccc3ccccc32)cn1` (centres undefined), 23.1%.
The value for `c1cncc(-c2nccc(CN3CCCC3)n2)c1` was 51.2%; that for `Cc1noc(C(C)C)c1C(=O)NCCCN1CCCC1` was 66.2%; that for `COc1cc(-c2n[nH]c(CC#N)n2)cc(OC)c1OC` was 12.7%.
Turning to `Cc1ncsc1CN1CC[C@H]2C(=O)N(c3ccccc3)CCO[C@H]2C1`, the INHIBITION is 23.3%.
The value for `CC(=O)N1CCN([C@@H]2CCC[C@@H](NC(=O)c3cccnc3)[C@H]2O)CC1` was 8.53%; that for `CCCc1cc(C(=O)N2C[C@H]3CCC[C@@]3(CO)C2)[nH]n1` was 21.9%; that for `O=C(COc1ccc(F)cc1)N1CCCSCC1CN1CCOCC1` (centres undefined) was 25.3%.
The value for `CC(O)CNc1ccc(C#N)cc1C(F)(F)F` (centres undefined) was 50.8%; that for `CCC(=O)N1CCC2(CC1)c1nc[nH]c1CCN2S(C)(=O)=O` was 1.81%.
The value for `c1ccc(-c2nc(CN3CCn4c(nnc4C4CC4)C3)co2)cc1` was -40.2%; that for `CN(Cc1ccc([S+](C)[O-])cc1)c1ccc(Br)cn1` (centres undefined) was 43.7%; that for `Cn1ccc(N2CCCC(NC(=O)c3ccsc3)C2=O)n1` (centres undefined) was 72.5%.
Turning to `CN(C)c1cc(C(=O)N2CCCC2)ccn1`, the INHIBITION worked out at -4.567%.
The value for `Cc1cccc(CN2C[C@@H]3OCCN(C)[C@@H]3C2)n1` was -22.7%.
On to `CC(C)c1n[nH]c(C2CN(CCc3cccs3)CCO2)n1` (centres undefined), for which the INHIBITION was -21.9%.
The value for `CC(=O)NC[C@]1(O)CCN(C(=O)c2ccc3c(c2)OCO3)C[C@H]1O` was 59%; that for `CN(Cc1noc(C2CC2)n1)C1CCN(CCS(C)(=O)=O)C1` (centres undefined) was -24.2%.
The value for `Cc1cc(C(=O)NCc2cccs2)c2c(C3CCCN3)noc2n1` (centres undefined) was 29.2%; that for `CC(C)CNC(=O)C1CC(=O)N(c2n[nH]c3ccccc23)C1` (centres undefined) was -11.7%.
The value for `Cn1nc(C2CCCN(C(=O)Cc3ccsc3)C2)c2nccnc21` (centres undefined) was 48.3%; that for `O=C1[C@H]2CN(C3CCOC3)C[C@H]2CN1c1ccccc1` (some centres undefined) was 10.5%.
Regarding `CCOC(=O)[C@H]1[C@@H](O)C(=O)N(C)C12CCN(C(=O)c1ccccc1)CC2`, the INHIBITION was determined as 58.5%.
